This is an account of results in PubChem BioAssay.

Several values for one entry are separate records, joined by “and”; a condition that tells them apart may be missing. Equal values may be shown once. Results filed as inconclusive are left out. Activity calls are given as the source filed them.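 Rule for the calls, unless noted: active = compounds whose cell count with miR-34 switched on is under 0.7 times the count with it off; inactive = the rest.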

Assay [1] is described as follows: sensitizers of A549 cells to miR-34 induction, primary screen, imaging, A549 dox-inducible miR-34, nuclei and caspase counts (AID 1347080). As to conditions: A549 miR-34 inducible, Hoechst nuclei count, 48 h.
The nature of assay [2]: phospholipid biosynthesis inhibitors in animal cells, primary screen, cell-based, LOPAC library, screen 4 (AID 1347384; call rule not given here). The settings on record: phospholipid biosynthesis inhibition screen, at 10 µM.
The nature of assay [3]: survival rescue of mitochondrial mutant cells in low glucose, primary screen, MELAS cybrids, Rieske KO mouse fibroblasts, CellTiter-Glo (AID 1508586;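 active = mean z-score across replicates of 1.96 or higher in either the MELAS or the Rieske mutant cell line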;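 note: z relative to plate mean and SD of compound and empty wells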). For orientation: ATP-based viability assays read luminescence as a measure of living cells.
Assay [4] concerns the target NAD(+) hydrolase SARM1 (Homo sapiens) (UniProt Q6SZW1). Briefly: SARM1 TIR NADase inhibitors, cell lysate, NAD-Glo luminescence (AID 1508614;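 active = compound whose remaining NAD level is above about 45 nM, limit read from the data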;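 note: higher remaining NAD means stronger inhibition of SARM1 NADase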). As to conditions: SAM-TIR HEK293T lysate NADase, at 1 µM, stronger effect = higher value.
In assay [5] the target is Mitogen-activated protein kinase 7 (Homo sapiens) (UniProt Q13164). Briefly: ERK5 transactivation activators in reporter cells, primary screen, cell-based, HTS (AID 1508626;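 active = luciferase signal above three times the same-plate solvent-only control wells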;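 note: luciferase driven by Gal4-ERK5 fusion binding five Gal4 sites before minimal TATA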). As to conditions: HeLa Gal4-ERK5 transactivation, 18 h, at 5 µM, stronger effect = higher value.
Assay [6] can be described thus: viability rescue of complex I mutant cybrids, primary screen, cell-based, galactose medium, ATP luminescence (AID 1645843;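 active = z-score of at least 1.8 in each of two replicates, scored against plate mean and spread of sample wells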;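 note: positive z means more ATP and so rescue of galactose-driven cybrid death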). The settings on record: complex I mutant cybrid cells, 72 h, stronger effect = higher value.
Assay [7] in a line: JHH-DIPG-1 glioma cell viability, MIPE5.0 library, CellTiter-Glo luminescence, qHTS (AID 1347067; cut-off not given, nearly all actives have AC50 up to about 26 µM;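 note: cells exposed to compound for 48 hours before readout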). The settings on record: JHH-DIPG-1 glioma viability, CellTiter-Glo ATP luminescence.
Assay [8] is described as follows: SU-DIPG-XXV glioma cell viability, MIPE5.0 library, qHTS (AID 1347068; cut-off not given, nearly all actives have IC50 up to about 30 µM). For orientation: In qHTS, concentration-response curves come from the screen itself.
Setting [9] is: stronger effect = lower value, cell number ratio, induced over uninduced.
Where [10] appears, read: measured here: relative caspase fold change +Dox/-Dox.
Setting [11] is: measured here: total cells with miR-34 induction, stronger effect = lower value.
[12] abbreviates: measured here: total cells without miR-34 induction.
Setting [13] is: MELAS cybrid survival, CellTiter-Glo 48 h, stronger effect = higher value.
Setting [14] is: Rieske KO mouse fibroblast survival, CellTiter-Glo 72 h.

Chain of Mitogen-activated protein kinase 7 (Homo sapiens) (Q13164 whole entry, looked up, the tested form may be a part): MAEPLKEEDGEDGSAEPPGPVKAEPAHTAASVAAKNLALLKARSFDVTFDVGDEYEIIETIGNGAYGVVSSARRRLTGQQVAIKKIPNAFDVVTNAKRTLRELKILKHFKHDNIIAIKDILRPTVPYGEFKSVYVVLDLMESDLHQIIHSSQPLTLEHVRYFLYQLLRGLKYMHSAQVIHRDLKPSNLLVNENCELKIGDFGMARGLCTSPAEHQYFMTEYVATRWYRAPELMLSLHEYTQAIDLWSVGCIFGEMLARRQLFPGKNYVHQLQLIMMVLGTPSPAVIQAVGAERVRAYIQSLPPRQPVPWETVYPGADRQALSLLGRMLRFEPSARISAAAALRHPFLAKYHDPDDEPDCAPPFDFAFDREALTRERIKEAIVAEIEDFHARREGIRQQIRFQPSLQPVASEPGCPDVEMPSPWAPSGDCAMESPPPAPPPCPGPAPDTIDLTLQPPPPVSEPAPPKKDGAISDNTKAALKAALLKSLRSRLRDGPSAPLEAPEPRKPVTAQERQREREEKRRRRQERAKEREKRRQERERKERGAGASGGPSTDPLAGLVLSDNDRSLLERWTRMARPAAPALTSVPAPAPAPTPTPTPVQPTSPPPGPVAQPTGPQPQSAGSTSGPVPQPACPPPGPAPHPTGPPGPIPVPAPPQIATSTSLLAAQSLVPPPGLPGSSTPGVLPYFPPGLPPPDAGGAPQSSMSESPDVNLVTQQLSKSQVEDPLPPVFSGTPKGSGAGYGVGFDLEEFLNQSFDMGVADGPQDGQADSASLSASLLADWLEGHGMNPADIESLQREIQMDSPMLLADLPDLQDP
Chain of NAD(+) hydrolase SARM1 (Homo sapiens) (Q6SZW1 whole entry, looked up, the tested form may be a part): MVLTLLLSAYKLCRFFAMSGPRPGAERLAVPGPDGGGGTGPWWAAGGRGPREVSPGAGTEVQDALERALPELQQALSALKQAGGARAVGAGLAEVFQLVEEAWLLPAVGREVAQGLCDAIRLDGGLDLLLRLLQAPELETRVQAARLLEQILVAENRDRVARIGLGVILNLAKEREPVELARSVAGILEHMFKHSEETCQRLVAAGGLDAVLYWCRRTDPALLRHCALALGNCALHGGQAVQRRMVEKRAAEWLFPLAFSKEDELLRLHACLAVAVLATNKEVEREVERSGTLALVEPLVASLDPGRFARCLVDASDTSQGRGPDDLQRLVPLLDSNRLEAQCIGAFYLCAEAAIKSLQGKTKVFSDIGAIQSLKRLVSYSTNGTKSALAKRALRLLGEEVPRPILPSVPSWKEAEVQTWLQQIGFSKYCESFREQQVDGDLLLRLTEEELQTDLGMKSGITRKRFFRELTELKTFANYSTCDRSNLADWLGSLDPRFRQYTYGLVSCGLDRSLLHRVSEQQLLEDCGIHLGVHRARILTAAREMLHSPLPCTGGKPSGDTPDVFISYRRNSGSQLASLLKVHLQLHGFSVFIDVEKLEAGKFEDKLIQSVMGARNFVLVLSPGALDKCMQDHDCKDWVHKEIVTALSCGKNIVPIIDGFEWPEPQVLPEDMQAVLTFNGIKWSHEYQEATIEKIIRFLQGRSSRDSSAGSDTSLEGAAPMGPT

Consider `CC(CN(C)C)CN1c2ccccc2CCc2ccccc21` (stereo unspecified), for which the fold change in assay [1] (setting [9]) was 1.11 (inactive) and 0.82 (inactive) and 0.914 (inactive); in assay [1] (setting [10]), 1.28 and 1.05 and 3.48. The cell count was 8450 and 7420 and 11100 in assay [1] (setting [11]); 7640 and 9050 and 12100 in assay [1] (setting [12]). Moreover, the molecule was classed as inactive in assay [2]. In addition, the z-score is -0.24 (inactive) in assay [3] (setting [13]), -0.99 in assay [3] (setting [14]) and -1.16 (inactive) in assay [6]. Besides, in assay [4], the remaining NAD is 10 nM (inactive). Further, in assay [5], the luciferase signal is 64 AU (inactive).
Take `COc1cc(C(=O)NS(=O)(=O)c2ccccc2C)ccc1Cc1cn(C)c2ccc(NC(=O)OC3CCCC3)cc12`: the call in assay [7] and in assay [8] was inactive. Besides, the z-score in assay [3] (setting [13]) is -0.216 (inactive) and 0.374 (inactive) and -0.157 (inactive); in assay [3] (setting [14]), 0.567 and -0.073 and 0.0854; in assay [6], 1.64 (inactive) and 1.23 (inactive).
On to `CO[C@@]1(NC(=O)CSCC#N)C(=O)N2C(C(=O)O)=C(CSc3nnnn3C)CS[C@@H]21`, for which the fold change in assay [1] (setting [9]) was 1.01 (inactive) and 0.961 (inactive); in assay [1] (setting [10]) it was 1.5 and 1.13. For the same molecule, the cell count in assay [1] (setting [11]) was 11000 and 9300; in assay [1] (setting [12]), 10900 and 9680. For the same molecule, the molecule was classed as inactive in assay [2]. In addition, the values for the z-score in assay [3] (setting [13]), in assay [3] (setting [14]) and in assay [6] were -0.493 (inactive), -0.322 and 0.77 (inactive), respectively. In addition, in assay [4], the remaining NAD is 10 nM (inactive). In addition, the luciferase signal in assay [5] was 108 AU (inactive).
As for `COc1ccc(CC2c3cc(OC)c(OC)cc3CC[N+]2(C)CCC(=O)OCCCCCOC(=O)CC[N+]2(C)CCc3cc(OC)c(OC)cc3C2Cc2ccc(OC)c(OC)c2)cc1OC` (stereo unspecified), the molecule was classed as inactive in assay [8]. Besides, the z-score was -0.594 (inactive) and -1.25 (inactive) and -0.066 (inactive) in assay [3] (setting [13]); -0.336 and -0.215 and -0.301 in assay [3] (setting [14]); -0.89 (inactive) and 0.01 (inactive) in assay [6]. Further, the remaining NAD in assay [4] was 10 nM (inactive).
`CCN(CC)CCNC(=O)COc1ccc(OC)cc1`: the fold change was 0.859 (inactive) and 0.867 (inactive) in assay [1] (setting [9]); 1.24 and 3.74 in assay [1] (setting [10]). The cell count in assay [1] (setting [11]) is 9000 and 11100; in assay [1] (setting [12]), 10500 and 12800. For the same molecule, the z-score in assay [3] (setting [13]) is 0.396 (inactive); in assay [3] (setting [14]), -0.0981. Also, the remaining NAD in assay [4] is 10 nM (inactive). In assay [5], the luciferase signal is 72 AU (inactive).
For `Cc1nnc(SCC2=C(C(=O)O)N3C(=O)[C@@H](NC(=O)Cn4cnnn4)[C@H]3SC2)s1`, the fold change in assay [1] (setting [9]) was 1.03 (inactive) and 0.804 (inactive) and 0.912 (inactive); in assay [1] (setting [10]) it was 1.87 and 0.957 and 4.16. Further, the cell count in assay [1] (setting [11]) is 10400 and 8100 and 11000; in assay [1] (setting [12]), 10100 and 12000. In addition, the molecule was called inactive in assay [2]. In addition, the z-score in assay [3] (setting [13]) is 0.651 (inactive); in assay [3] (setting [14]), 0.288; in assay [6], -0.3 (inactive). Further, the remaining NAD in assay [4] is 10 nM (inactive). Besides, in assay [5], the luciferase signal was 28 AU (inactive).
`C[C@]12C[C@H](O)[C@H]3[C@@H](CCC4=CC(=O)CC[C@@]43C)[C@@H]1CC[C@@H]2C(=O)CO`: the fold change is 0.955 (inactive) and 0.755 (inactive) and 0.815 (inactive) in assay [1] (setting [9]); 2.18 and 1.95 and 1.31 in assay [1] (setting [10]). Further, the cell count in assay [1] (setting [11]) was 7560 and 6880 and 7400; in assay [1] (setting [12]), 7920 and 9120 and 9080. The molecule was classed as inactive in assay [2]. In addition, the z-score is 0.478 (inactive) and -0.124 (inactive) in assay [3] (setting [13]); -0.146 and 0.938 in assay [3] (setting [14]); -0.085 (inactive) and -0.065 (inactive) in assay [6].
`CCC(Cc1c(I)cc(I)c(N)c1I)C(=O)O` (stereo unspecified): the fold change in assay [1] (setting [9]) was 0.941 (inactive) and 0.781 (inactive); in assay [1] (setting [10]) it was 0.773 and 3.75. Also, the cell count in assay [1] (setting [11]) was 9300 and 9110; in assay [1] (setting [12]), 9880 and 11700. The z-score in assay [3] (setting [13]) was 0.0916 (inactive); in assay [3] (setting [14]) it was -0.459. Further, the remaining NAD in assay [4] was 10 nM (inactive). In addition, in assay [5], the luciferase signal is 56 AU (inactive).
As to `CCCCC1(COC(=O)CCC(=O)O)C(=O)N(c2ccccc2)N(c2ccccc2)C1=O`, the fold change in assay [1] (setting [9]) is 0.884 (inactive); in assay [1] (setting [10]), 1.12. In addition, the figures for the cell count in assay [1] (setting [11]) and in assay [1] (setting [12]) were 8700 and 9850, respectively. For the same molecule, the z-score is 0.542 (inactive) in assay [3] (setting [13]) and 0.234 in assay [3] (setting [14]). Also, the remaining NAD in assay [4] is 10 nM (inactive).
